Common to all, as to experiment: DAPPL (digital affinity profiling via proximity ligation, sequencing); 10 mM Tris-HCl pH 7.5, 50 mM NaCl, 1 mM DTT, 4% glycerol, room temperature, 30 min; GST-TFs on glutathione beads, 16-mer random dsDNA library, 0.1% formaldehyde crosslink after washing; high values mean tight binding
The target in one assay is T1, ELK3 (Homo sapiens, UniProt P41970 1-407).
T1 sequence: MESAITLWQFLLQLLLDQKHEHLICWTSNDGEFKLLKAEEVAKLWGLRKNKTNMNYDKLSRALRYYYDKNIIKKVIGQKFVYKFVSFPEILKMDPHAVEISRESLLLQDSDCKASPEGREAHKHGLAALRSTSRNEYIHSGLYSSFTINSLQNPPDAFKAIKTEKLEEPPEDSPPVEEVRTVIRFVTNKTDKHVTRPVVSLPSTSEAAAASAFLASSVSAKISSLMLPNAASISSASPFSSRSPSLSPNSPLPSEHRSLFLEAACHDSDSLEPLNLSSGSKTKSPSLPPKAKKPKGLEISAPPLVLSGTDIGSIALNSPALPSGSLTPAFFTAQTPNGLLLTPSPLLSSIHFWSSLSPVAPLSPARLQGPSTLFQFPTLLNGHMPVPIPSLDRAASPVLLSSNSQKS
The note with it: protein: recombinant; tags: N-terminal GST; dsDNA, one strand shown. An outline of the steps: (§1)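 A tag-only sample was pooled with DNA-barcoded human transcription factors that had been expressed in yeast as GST fusions and captured on glutathione beads. The pools were incubated for 30 min at room temperature with 200 nmole of a random double-stranded 16-mer DNA library in Tris/NaCl/DTT/glycerol buffer, then washed, crosslinked with 0.1% formaldehyde, proximity-ligated (BsaI/T4 ligase, 1 h, 37 °C), PCR-amplified and sequenced on an Illumina NextSeq500. Binding signal is each hexamer's read frequency for a factor divided by its frequency for the tag-only sample.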

A further assay addresses HSF1 (Homo sapiens, UniProt Q00613 1-529). As to conditions: protein: recombinant; tags: N-terminal GST; chain copies: 3; dsDNA, one strand shown. An outline of the steps:
as §1

A further assay has as its target T2, SPIC (Homo sapiens, UniProt Q8N5J4 1-248).
T2 sequence: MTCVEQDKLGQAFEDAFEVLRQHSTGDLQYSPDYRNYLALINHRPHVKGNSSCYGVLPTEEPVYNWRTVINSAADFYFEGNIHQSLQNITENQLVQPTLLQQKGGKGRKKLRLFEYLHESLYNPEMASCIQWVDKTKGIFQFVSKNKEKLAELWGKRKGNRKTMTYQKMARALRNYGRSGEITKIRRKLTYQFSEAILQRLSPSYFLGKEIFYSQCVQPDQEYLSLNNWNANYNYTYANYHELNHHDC
The note with it: protein: recombinant; tags: N-terminal GST; dsDNA, one strand shown. A digest of the protocol:
as §1

The target in another assay is T3, ELF3 (Homo sapiens, UniProt P78545 1-371).
T3 sequence: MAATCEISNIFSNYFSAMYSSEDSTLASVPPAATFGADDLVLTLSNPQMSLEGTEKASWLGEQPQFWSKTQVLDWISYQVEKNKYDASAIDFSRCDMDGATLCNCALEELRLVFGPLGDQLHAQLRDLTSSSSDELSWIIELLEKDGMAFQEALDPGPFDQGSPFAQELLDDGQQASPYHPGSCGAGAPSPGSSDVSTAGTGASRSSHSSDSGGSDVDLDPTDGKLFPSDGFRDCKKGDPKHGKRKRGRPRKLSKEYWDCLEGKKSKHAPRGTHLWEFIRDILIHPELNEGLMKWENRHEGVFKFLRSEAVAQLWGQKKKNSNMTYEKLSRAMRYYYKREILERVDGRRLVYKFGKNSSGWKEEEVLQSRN
The note with it: protein: recombinant; tags: N-terminal GST; dsDNA, one strand shown. A digest of the protocol: as §1

Another assay has as its target ELF4 (Homo sapiens, UniProt Q99607 1-663). As to conditions: protein: recombinant; tags: N-terminal GST; dsDNA, one strand shown. An outline of the steps:
as §1

For another assay, the target named is T4, ELK4 (Homo sapiens, UniProt P28324-2 1-405).
T4 sequence: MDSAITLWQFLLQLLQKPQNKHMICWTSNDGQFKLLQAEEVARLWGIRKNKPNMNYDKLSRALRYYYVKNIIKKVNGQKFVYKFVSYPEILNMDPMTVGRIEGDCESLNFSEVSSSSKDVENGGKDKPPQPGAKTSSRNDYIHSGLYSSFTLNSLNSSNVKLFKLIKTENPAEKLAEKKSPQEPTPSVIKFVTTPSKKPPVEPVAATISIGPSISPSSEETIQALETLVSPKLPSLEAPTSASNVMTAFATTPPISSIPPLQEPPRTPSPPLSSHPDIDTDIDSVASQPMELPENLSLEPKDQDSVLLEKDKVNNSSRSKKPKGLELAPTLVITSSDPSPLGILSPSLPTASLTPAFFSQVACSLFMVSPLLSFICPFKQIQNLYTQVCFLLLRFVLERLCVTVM
As to conditions: protein: recombinant; tags: N-terminal GST; dsDNA, one strand shown. A digest of the protocol:
as §1

The next assay concerns the target T5, ETV2 (Homo sapiens, UniProt O00321 1-342).
T5 sequence: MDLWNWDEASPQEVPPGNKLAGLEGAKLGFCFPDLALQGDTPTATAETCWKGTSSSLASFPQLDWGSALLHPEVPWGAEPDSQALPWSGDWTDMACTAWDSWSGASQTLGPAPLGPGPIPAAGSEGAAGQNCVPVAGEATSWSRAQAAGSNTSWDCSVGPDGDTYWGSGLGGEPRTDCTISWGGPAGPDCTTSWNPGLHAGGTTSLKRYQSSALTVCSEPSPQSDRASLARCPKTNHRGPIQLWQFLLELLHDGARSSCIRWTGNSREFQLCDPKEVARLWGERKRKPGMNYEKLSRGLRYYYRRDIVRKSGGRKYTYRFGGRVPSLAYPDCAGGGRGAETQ
As to conditions: protein: recombinant; tags: N-terminal GST; dsDNA, one strand shown. An outline of the steps:
as §1

For the next assay, the target named is CRX (Homo sapiens, UniProt O43186 1-299). The note with it: protein: recombinant; tags: N-terminal GST; dsDNA, one strand shown. A digest of the protocol: as §1
The next assay has as its target T6, ETV7 (Homo sapiens, UniProt Q9Y603 1-341).
T6 sequence: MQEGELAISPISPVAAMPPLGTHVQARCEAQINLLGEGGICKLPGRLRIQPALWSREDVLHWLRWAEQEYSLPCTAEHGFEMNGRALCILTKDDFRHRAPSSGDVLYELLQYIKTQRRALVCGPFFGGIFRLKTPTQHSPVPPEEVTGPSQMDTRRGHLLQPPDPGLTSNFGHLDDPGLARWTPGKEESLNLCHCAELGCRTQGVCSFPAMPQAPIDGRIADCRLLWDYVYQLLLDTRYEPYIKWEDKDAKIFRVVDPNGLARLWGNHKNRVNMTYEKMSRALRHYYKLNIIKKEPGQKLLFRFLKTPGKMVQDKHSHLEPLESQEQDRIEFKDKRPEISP
The note with it: protein: recombinant; tags: N-terminal GST; dsDNA, one strand shown. An outline of the steps:
as §1

The next assay concerns the target T7, ELK1 (Homo sapiens, UniProt P19419 1-428).
T7 sequence: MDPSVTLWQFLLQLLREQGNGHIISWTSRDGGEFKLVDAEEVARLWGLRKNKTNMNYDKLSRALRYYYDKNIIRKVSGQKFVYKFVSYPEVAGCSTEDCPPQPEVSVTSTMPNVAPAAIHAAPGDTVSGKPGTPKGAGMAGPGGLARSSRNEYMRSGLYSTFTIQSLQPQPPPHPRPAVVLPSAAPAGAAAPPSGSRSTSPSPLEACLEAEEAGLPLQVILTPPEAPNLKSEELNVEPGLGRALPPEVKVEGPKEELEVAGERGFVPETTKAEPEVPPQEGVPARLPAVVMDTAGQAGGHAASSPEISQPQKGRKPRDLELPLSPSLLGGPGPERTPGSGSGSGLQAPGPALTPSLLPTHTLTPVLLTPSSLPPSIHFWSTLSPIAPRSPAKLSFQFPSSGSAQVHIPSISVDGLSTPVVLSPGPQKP
As to conditions: protein: recombinant; tags: N-terminal GST; dsDNA, one strand shown. An outline of the steps: as §1

For a further assay, the target named is T8, EHF (Homo sapiens, UniProt Q9NZC4 1-300).
T8 sequence: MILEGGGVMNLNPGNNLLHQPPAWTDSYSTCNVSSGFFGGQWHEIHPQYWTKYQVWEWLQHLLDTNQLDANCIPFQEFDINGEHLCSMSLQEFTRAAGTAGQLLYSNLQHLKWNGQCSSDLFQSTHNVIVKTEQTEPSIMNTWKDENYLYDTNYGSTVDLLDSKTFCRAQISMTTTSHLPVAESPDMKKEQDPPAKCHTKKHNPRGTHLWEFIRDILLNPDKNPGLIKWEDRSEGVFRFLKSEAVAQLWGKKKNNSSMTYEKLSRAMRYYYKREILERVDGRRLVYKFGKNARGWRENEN
As to conditions: protein: recombinant; tags: N-terminal GST; dsDNA, one strand shown. A digest of the protocol:
as §1

A further assay concerns the target SPI1 (Homo sapiens, UniProt P17947 1-270). The note with it: protein: recombinant; tags: N-terminal GST; dsDNA, one strand shown. An outline of the steps: as §1
Another assay deals with T9, ETV3L (Homo sapiens, UniProt Q6ZN32 1-361).
T9 sequence: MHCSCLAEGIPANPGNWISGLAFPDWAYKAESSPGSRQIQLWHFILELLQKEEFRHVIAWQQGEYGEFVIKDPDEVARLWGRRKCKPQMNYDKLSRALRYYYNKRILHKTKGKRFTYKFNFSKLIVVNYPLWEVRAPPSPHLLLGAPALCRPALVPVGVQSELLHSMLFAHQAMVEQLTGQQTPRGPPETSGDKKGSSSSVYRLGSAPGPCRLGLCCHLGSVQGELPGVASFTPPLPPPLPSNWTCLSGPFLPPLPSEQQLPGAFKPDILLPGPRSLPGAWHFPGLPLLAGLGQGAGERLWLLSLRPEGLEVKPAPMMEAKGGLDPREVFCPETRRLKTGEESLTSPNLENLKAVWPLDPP
As to conditions: protein: recombinant; tags: N-terminal GST; dsDNA, one strand shown. A digest of the protocol: as §1

The target of a further assay is T10, ETS2 (Homo sapiens, UniProt P15036 1-469).
T10 sequence: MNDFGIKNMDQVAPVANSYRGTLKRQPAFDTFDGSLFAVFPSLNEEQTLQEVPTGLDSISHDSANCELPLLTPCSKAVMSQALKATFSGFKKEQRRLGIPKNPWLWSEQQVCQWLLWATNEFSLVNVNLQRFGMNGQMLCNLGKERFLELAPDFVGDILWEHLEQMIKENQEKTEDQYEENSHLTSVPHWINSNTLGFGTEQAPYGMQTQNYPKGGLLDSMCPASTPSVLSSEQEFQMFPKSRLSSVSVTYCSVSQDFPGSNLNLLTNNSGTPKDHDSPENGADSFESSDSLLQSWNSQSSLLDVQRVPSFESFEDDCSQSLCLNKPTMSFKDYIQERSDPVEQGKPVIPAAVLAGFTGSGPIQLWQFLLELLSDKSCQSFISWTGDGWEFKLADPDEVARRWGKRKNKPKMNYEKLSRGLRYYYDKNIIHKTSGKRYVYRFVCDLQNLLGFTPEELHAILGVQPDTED
As to conditions: protein: recombinant; tags: N-terminal GST; dsDNA, one strand shown. A digest of the protocol:
as §1

In a further assay the target is T11, SPDEF (Homo sapiens, UniProt O95238 1-335).
T11 sequence: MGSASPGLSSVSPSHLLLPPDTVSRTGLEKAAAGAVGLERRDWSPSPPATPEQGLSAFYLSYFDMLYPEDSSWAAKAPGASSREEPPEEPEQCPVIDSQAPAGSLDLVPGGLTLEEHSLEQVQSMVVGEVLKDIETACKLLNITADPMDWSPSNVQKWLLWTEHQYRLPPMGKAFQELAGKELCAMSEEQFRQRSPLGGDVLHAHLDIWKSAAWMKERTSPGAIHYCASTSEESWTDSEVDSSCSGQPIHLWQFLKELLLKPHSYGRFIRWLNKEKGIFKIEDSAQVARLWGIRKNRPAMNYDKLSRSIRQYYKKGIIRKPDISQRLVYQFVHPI
As to conditions: protein: recombinant; tags: N-terminal GST; dsDNA, one strand shown. An outline of the steps:
as §1

The next assay deals with ETV6 (Homo sapiens, UniProt P41212 1-452). As to conditions: protein: recombinant; tags: N-terminal GST; dsDNA, one strand shown. An outline of the steps:
as §1

Sequence of HSF1 (Q00613 whole entry): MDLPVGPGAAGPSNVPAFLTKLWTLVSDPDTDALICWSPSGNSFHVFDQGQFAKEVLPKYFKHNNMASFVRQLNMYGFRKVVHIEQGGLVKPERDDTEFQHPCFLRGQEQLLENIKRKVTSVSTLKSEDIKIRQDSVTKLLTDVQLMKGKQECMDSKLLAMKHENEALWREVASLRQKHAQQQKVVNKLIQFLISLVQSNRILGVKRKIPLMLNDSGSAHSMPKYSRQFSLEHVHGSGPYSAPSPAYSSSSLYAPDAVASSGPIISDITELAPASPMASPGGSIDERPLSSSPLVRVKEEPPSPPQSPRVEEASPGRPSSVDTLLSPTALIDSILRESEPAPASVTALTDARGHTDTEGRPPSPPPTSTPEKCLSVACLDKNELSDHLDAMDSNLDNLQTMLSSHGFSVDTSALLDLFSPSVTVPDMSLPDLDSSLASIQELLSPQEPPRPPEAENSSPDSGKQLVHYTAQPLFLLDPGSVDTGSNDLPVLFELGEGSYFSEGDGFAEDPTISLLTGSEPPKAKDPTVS
Sequence of CRX (O43186 whole entry): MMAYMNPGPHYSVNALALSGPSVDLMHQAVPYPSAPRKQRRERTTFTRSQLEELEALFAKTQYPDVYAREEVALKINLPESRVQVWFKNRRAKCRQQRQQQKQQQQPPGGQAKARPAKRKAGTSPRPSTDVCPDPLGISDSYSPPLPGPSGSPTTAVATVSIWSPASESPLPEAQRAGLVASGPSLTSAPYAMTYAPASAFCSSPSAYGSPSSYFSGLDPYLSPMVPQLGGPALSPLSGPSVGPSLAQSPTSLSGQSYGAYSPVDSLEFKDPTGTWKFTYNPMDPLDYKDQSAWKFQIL
Sequence of ELF4 (Q99607 whole entry): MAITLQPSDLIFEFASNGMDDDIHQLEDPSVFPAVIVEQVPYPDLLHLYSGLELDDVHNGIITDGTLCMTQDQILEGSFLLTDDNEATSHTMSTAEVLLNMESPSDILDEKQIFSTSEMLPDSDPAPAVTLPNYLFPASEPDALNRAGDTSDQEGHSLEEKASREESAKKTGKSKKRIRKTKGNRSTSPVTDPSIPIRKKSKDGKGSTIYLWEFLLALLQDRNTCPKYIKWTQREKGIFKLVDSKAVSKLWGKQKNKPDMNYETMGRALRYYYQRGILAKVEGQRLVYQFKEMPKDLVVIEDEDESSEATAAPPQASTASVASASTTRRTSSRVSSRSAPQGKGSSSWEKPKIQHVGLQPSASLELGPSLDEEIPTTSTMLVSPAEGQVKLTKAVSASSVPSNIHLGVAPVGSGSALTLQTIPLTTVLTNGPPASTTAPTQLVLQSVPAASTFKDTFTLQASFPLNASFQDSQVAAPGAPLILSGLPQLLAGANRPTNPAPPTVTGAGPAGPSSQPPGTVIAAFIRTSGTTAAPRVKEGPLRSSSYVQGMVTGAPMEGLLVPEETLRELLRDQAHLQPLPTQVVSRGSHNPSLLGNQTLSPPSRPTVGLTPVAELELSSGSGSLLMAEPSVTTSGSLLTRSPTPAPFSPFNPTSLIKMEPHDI
Sequence of ETV6 (P41212 whole entry): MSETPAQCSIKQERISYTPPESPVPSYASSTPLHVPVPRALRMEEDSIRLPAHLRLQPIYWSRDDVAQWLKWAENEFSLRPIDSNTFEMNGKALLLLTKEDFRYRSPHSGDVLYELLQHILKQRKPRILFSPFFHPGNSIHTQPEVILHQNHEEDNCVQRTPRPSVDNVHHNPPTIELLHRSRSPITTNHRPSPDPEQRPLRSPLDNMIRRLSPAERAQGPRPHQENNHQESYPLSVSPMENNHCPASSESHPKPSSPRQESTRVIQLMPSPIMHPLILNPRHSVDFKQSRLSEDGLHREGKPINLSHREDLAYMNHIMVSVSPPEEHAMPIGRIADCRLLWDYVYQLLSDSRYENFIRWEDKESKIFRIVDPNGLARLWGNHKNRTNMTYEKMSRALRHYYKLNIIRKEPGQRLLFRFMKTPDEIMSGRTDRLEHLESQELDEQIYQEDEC

Take CCAGCA: the binding signal with ELK3 was 1 fold enrichment (6-mer frequency, TF over GST control); in the assay with HSF1, 1.21 fold enrichment (6-mer frequency, TF over GST control); in the assay with SPIC, 1.1 fold enrichment (6-mer frequency, TF over GST control); with ELF3, 1.06 fold enrichment (6-mer frequency, TF over GST control).
Turning to CCAGAA, the binding signal is 1 fold enrichment (6-mer frequency, TF over GST control) with ELK3; 3.7 fold enrichment (6-mer frequency, TF over GST control) with HSF1; 1.05 fold enrichment (6-mer frequency, TF over GST control) with ELF4; 1.06 fold enrichment (6-mer frequency, TF over GST control) with ELK4; 1.05 fold enrichment (6-mer frequency, TF over GST control) with ETV2; 1.07 fold enrichment (6-mer frequency, TF over GST control) with ELF3. Besides, the binding signal is 1.49 fold enrichment (6-mer frequency, TF over GST control) with CRX and 1.05 fold enrichment (6-mer frequency, TF over GST control) with ETV7.
In the case of AGATTA, the binding signal was 1.02 fold enrichment (6-mer frequency, TF over GST control) with ELK1; 1.03 fold enrichment (6-mer frequency, TF over GST control) with EHF; 1.01 fold enrichment (6-mer frequency, TF over GST control) with SPI1; 1.03 fold enrichment (6-mer frequency, TF over GST control) with ELK3; 2.62 fold enrichment (6-mer frequency, TF over GST control) in the assay with HSF1; 1.05 fold enrichment (6-mer frequency, TF over GST control) with ELF4. The binding signal with ELK4 was 1.05 fold enrichment (6-mer frequency, TF over GST control); with CRX, 4.03 fold enrichment (6-mer frequency, TF over GST control); with ETV3L it was 1.02 fold enrichment (6-mer frequency, TF over GST control); in the assay with ETS2 it was 1 fold enrichment (6-mer frequency, TF over GST control); with SPDEF, 1.05 fold enrichment (6-mer frequency, TF over GST control); with ETV6, 1.04 fold enrichment (6-mer frequency, TF over GST control).

The values are drawn from article PMC7862700, “An all-to-all approach to the identification of sequence-specific readers for epigenetic DNA modifications on cytosine”.
